ChEMBL document CHEMBL1961873, “Compounds: GSK PKIS; Assays: Nanosyn kinase panel” (2012)

These compounds were tested against Mast/stem cell growth factor receptor Kit (Homo sapiens) (UniProt P10721). Conditions: at 0.1 µM.
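Further: values are mean inhibition of KIT, from the GSK PKIS dataset.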

Sequence of Mast/stem cell growth factor receptor Kit (Homo sapiens) (P10721 whole entry): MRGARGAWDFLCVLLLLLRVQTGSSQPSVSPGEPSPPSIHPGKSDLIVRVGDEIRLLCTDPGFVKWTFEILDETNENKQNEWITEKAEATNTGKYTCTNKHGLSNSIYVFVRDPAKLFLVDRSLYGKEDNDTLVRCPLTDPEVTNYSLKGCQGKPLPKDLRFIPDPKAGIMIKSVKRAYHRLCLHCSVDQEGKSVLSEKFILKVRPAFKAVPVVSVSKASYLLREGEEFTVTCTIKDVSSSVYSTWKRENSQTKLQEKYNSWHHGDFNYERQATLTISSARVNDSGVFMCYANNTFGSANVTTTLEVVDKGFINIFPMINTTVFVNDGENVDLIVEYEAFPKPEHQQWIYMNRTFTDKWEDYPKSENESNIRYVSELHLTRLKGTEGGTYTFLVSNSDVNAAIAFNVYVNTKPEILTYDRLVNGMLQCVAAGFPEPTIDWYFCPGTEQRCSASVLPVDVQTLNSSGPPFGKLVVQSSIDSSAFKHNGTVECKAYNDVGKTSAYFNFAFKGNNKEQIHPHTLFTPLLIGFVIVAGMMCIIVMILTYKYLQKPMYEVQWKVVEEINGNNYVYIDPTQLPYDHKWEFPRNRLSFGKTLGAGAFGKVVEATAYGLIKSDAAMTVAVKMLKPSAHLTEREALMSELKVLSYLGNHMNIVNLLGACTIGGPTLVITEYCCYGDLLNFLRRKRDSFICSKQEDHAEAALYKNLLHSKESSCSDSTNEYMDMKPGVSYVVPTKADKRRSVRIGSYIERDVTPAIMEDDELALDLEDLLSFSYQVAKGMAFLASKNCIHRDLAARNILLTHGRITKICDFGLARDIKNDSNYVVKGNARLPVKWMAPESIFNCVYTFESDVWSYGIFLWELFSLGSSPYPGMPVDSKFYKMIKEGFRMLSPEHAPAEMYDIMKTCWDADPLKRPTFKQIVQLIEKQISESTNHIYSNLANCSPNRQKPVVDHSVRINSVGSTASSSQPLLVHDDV

SMILES | inhibition [%]
COc1ccc(CNC(=O)c2ccc(-c3cc(-c4nnc(C)o4)ccc3C)cc2)cc1 | 2.42
Fc1ccc(-c2cc(-c3c[nH]nc3-c3ccccn3)ccn2)cc1 | 5.29
CS(=O)(=O)CCNCc1ccc(-c2ccc3ncnc(Nc4ccc(OCc5ccccc5)c(C(F)(F)F)c4)c3c2)o1 | 6.66
COc1ccc2c(-c3ccnc(Nc4cccc(OC(F)(F)F)c4)n3)cnn2n1 | 10.7
c1ccc(-c2nc3n(c2-c2ccc4c(c2)OCO4)CCC3)nc1 | 1.86
COc1ccc(-c2cc(-c3c[nH]nc3-c3ccccn3)ccn2)cc1 | 5.05
COc1ccc(-c2cc3c(N)ncnc3o2)cc1 | -0.07
FC(F)(F)c1cccc(-c2nn3ncccc3c2-c2ccnc(Nc3ccc4c(c3)OCCO4)n2)c1 | 2.36
N#Cc1c(NC(=O)CN2CCOCC2)sc2c1CCCC2 | 6.21
COC(=O)Nc1nc2ccc(Oc3ccc(NC(=O)Nc4cccc(Cl)c4)cc3)cc2[nH]1 | 72.9
CN1CCC(n2cnc(-c3ccc(F)cc3)c2-c2ccnc(Nc3ccccc3)n2)CC1 | 2.33
Clc1ccc(-c2nn3ncccc3c2-c2ccnc(Nc3ccccc3)n2)cc1 | 11.7
COc1ccc(-c2nn3ncccc3c2-c2ccnc(Nc3ccc4c(c3)OCCO4)n2)cc1 | 40.5
Nc1nc(-c2ccc(F)cc2)c(-c2ccc3ncccc3n2)s1 | 3.28
COc1ccc2[nH]c3c4[nH]c5ccc(OC)cc5c4c4c(c3c2c1)C(=O)NC4=O | 31.3
Cc1ccc(O)cc1Nc1ccnc2cc(-c3ccccn3)ccc12 | 10.4
NS(=O)(=O)c1ccc(N/N=C2\C(=O)Nc3ccc4ncccc4c32)cc1 | 63.8
